Bioassay records: PubChem, The Scripps Research Institute Molecular Screening Center
PAFAH1B3 inh: PAFAH1B3 enzyme inhibitors, primary screen, biochemical, fluorescence polarization, human | Platelet-activating factor acetylhydrolase IB subunit alpha1 (Homo sapiens), Q15102 | recombinant PAFAH1B3, FP-rhodamine probe | inhibition, % at 3.39 µM | actives 0.28% (n = 340,000);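 active = inhibition above the screen-wide average of all tested compounds plus 3 SD, cut at about 25% in these data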;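 also: 0% = enzyme with DMSO only and 100% = wells lacking PAFAH1B3 protein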
pPAFAH inh: pPAFAH enzyme inhibitors, primary screen, biochemical, fluorescence polarization, human; Platelet-activating factor acetylhydrolase (Homo sapiens), Q13093; recombinant pPAFAH, FP-rhodamine probe fluorescence polarization; inhibition, % at 3.39 µM; actives 1.5% (n = 330,000);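 active = inhibition above the mean inhibition across the screen plus 3 SD, cut at about 25% in these data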;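 also: inhibitors block binding of the rhodamine activity-based probe so polarization drops; 0% = enzyme with DMSO and 100% = wells lacking pPAFAH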
PAFAH2 inh: PAFAH2 enzyme inhibitors, primary screen, biochemical, fluorescence polarization, human. recombinant PAFAH2, FP-rhodamine activity probe. Platelet-activating factor acetylhydrolase 2, cytoplasmic (Homo sapiens), Q99487. inhibition, % at 3.39 µM. actives 0.99% (n = 340,000);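 active = inhibition above the mean over all tested compounds plus 3 SD, cut at about 30% in these data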;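 also: inhibitors block probe labeling of enzyme so polarization drops; 0% = enzyme with DMSO and 100% = wells lacking PAFAH2 protein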
PME-1 inh: PME-1 inhibitors via competitive probe labeling, primary screen, biochemical, fluorescence polarization, FP-Rh probe, HTS; Protein phosphatase methylesterase 1 (Homo sapiens), Q9Y570; recombinant PME-1; inhibition, % at 5.9 µM; actives 0.53% (n = 320,000);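 active = inhibition above the campaign mean of all compounds plus 3 SD, cut at about 26% in these data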;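 also: competitive labeling of PME-1 active site by serine hydrolase directed probe; 0% = PME-1 with DMSO and 100% = wells lacking PME-1 enzyme; inhibitors block probe labeling so polarization falls and inhibition rises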
Target sequence (Q9Y570 whole entry, looked up): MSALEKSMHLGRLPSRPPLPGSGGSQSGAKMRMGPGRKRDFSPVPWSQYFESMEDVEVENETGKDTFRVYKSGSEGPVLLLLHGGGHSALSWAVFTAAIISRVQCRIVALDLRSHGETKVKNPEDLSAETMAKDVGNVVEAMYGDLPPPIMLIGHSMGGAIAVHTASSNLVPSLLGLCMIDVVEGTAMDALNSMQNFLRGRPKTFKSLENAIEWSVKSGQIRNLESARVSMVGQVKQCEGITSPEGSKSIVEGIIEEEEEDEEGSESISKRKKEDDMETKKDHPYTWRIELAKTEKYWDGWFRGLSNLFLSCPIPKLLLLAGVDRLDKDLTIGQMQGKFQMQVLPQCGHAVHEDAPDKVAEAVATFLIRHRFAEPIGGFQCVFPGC
PAFAH1B2 FP inh: PAFAH1B2 enzyme inhibitors, primary screen, biochemical, fluorescence polarization, human; recombinant PAFAH1B2, FP-rhodamine activity probe; inhibition, % at 3.39 µM; actives 1.2% (n = 340,000);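 active = inhibition above the mean of all tested compounds plus 3 SD, cut at about 24% in these data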;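 also: 0% = enzyme with DMSO and 100% = wells lacking PAFAH1B2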
Fam108B counter: mouse Fam108B serine hydrolase inhibitors, primary screen, counter-screen for RBBP9 inhibitor project, biochemical, fluorescence polarization | recombinant Fam108B, FP-Rh probe fluorescence polarization | inhibition, % at 9.51 µM | actives 0.33% (n = 300,000) | AID 1947, 2009;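 active = inhibition above the screen mean inhibition plus 3 SD, computed separately per campaign, cut at about 18% in these data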;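 also: inhibitors lower polarization as less probe binds the enzyme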
* marks the source's active call; other numbers are inactive results; nt = no result given. In the library only some 2.9% were active in any assay of this set; here they are far more common.

SMILES | PAFAH1B3 inh | pPAFAH inh | PAFAH2 inh | PME-1 inh | PAFAH1B2 FP inh | Fam108B counter
Nc1ccc(N2CCCCCC2)cc1 | nt | 29* | nt | 16 | nt | 13
CC(Oc1ccc(F)cc1)C(O)CCN(C)C (stereo not drawn) | 2 | 0 | 3 | 0 | 1 | 6
O=S(=O)(N/N=C/c1ccc2c(c1)OCO2)c1ccc(Br)cc1 | 7 | 1 | -1 | 4 | 26* | 0
N=C1/C(=C\c2ccc(-c3ccc(C(=O)O)cc3)o2)C(=O)N=C2SC=C(c3ccccc3)N12 | 25 | nt | 34* | nt | 28* | nt
Cc1ccc(/C=C/C(=O)OCC(=O)NC(=O)NCc2ccccc2)cc1 | 0 | 0 | -1 | 3 | 2 | nt
Cn1c2ccccc2c2cc(/C=N/NC(=O)c3ccc(N)cc3)ccc21 | 12 | 31* | -5 | 40* | 12 | 17
O=[N+]([O-])C(=C1NCCN1)C(Cl)=C(Cl)Cl | 4 | 6 | -5 | -2 | -1 | 1
CC(=O)c1ccc(OCC(=O)N2CCN(S(=O)(=O)c3ccc(C)cc3C)CC2)cc1 | 15 | 32* | 0 | 17 | 6 | 1
NC(=O)c1ccc(NC(=O)COC(=O)c2ccc3c(c2)OCO3)cc1 | -9 | 1 | 4 | 4 | 1 | nt
CCOc1cc(/C=N/NC(=O)c2cc(C)n(-c3ccc(F)cc3)c2C)ccc1O | 11 | 14 | -2 | 17 | 7 | 5
O=S(=O)(Nc1ccc(-c2ccccc2)cc1)c1ccccc1 | -7 | nt | -1 | nt | 1 | nt
O=C(N/N=C/C=C/c1ccco1)/C(=C/c1ccccc1)NC(=O)c1ccccc1 | 11 | 31* | 16 | 2 | 3 | 7
NNc1nc2cc3c(cc2s1)OCCO3 | 4 | 7 | 15 | 39* | 6 | 8
O=C1N[C@@H](Cc2ccccc2)COC(=O)[C@@H](Cc2ccc(F)cc2)CC/C=C/C[C@@H]1CC(=O)N(CCO)Cc1ccccc1 | 4 | 9 | 15 | nt | 26* | nt
COc1ccc(C(=O)CC(=O)Nc2ccc([N+](=O)[O-])cc2)cc1 | -34 | 27* | 7 | -34 | -9 | -6
COCCN(C(=O)COC(=O)CCn1c(C)csc1=O)c1c(N)n(Cc2ccccc2)c(=O)[nH]c1=O | 1 | -3 | -4 | 0 | 4 | 1
COc1ccc(/C=C2/SC(=S)N(CCCC(=O)Nc3cccc(O)c3)C2=O)cc1 | -1 | 6 | 0 | -20 | -7 | -6
CCOc1ccc(/C=N/Nc2cc(N3CCOCC3)nc(C)n2)c(O)c1 | 3 | 4 | 8 | 30* | 6 | 10
Cc1cc(/C=C2/C(=N)N3C(c4ccccc4)=CSC3=NC2=O)c(C)n1-c1ccc(Cl)cc1 | -7 | nt | 0 | nt | -2 | nt
O=C(O)c1ccccc1C(=O)NCCc1ccc(Cl)cc1 | 14 | 6 | 7 | 4 | 30* | 1
CCC(=O)NC1=C(C#N)C2(CCCC2)Cc2ccccc21 | 6 | 1 | 2 | -10 | 19 | 3
CCN(CC)c1ccc(/C=C2/SC(=O)N(C(C)C)C2=O)o1 | -41 | nt | -66 | nt | -36 | nt
OCC[C@@H]1C[C@@H](O)[C@H](O)[C@]2(OCc3ccccc32)O1 | -11 | 3 | 2 | 6 | -1 | 0
CCCOc1ccc(C(=O)ON=C2CCN(C)CC2)cc1 | -4 | 26* | 78* | 0 | 4 | 5
Cc1cc(C(=O)NN=C2CCCCCCC2)c2ccccc2n1 | 5 | 3 | 9 | 7 | 6 | 7
CNc1ccccc1C(=O)OCC(=O)N(CCOC)c1c(N)n(CC(C)C)c(=O)[nH]c1=O | 4 | 4 | 4 | -1 | 0 | 6
COc1cc(/C=C2\N=C(c3ccccc3)OC2=O)ccc1OCc1c(C)no[n+]1[O-] | -1 | 4 | 1 | 0 | 3 | -1
O=C(COC(=O)c1cccc(S(=O)(=O)N2CCc3ccccc32)c1)Nc1ncc(Cl)cc1Cl | 5 | 3 | 27 | 6 | 2 | 4
